This is an account of results in PubChem BioAssay (NCATS).

One experiment has as its system Tov112D. The experiment in a line: Primary qHTS to identify gynecologic anti-cancer compounds using libraries of approved drugs and bioactive compounds (AID 1345084). Note: nearly all actives have a fitted effect of over 55% in size. The note with it: Gynecologic cancer cell panel viability, ATPlite luminescence, 48 h; series mostly up to 57.5 µM. An outline of the steps:
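Cells, 1,000 per well, plated 16 h, then exposed 48 h at 37 C to compounds. Viability by ATPlite luminescence after 15 min at room temperature.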

Experiment [1] can be described thus: Drug repurposing screens with cells derived from glioblastoma tumor samples (AID 1345199). Note: nearly all actives have a fitted effect of over 40% in size. Note: potency is the fitted concentration of half-maximal effect. To be noted: GBM patient neurospheres viability, ATP luminescence, 48 h. The procedure, abridged:
(§1)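 Primary testing used CD133+ neurospheres from four GBM patients, seven concentrations, 48 h exposure and ATP-based viability; confirmation added three slower-growing patient lines.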

Another experiment relates to astro. Described as above. To be noted: viability, ATP luminescence, 48 h; series mostly up to 45.9 µM. An outline of the steps:
as §1

[2] abbreviates: at 20 µM (top of the series), tumour line C.
The mark [3] stands for this setting: at 21.2 µM (top of the series), tumour line B.
[4] abbreviates: at 21.2 µM (top of the series), tumour line D.
Setting [5] is: at 21.3 µM (top of the series), tumour line A.
Setting [6] is: at 45.9 µM (top of the series), tumour line B.
The mark [7] stands for this setting: at 45.9 µM (top of the series), tumour line D.
The mark [8] stands for this setting: at 46 µM (top of the series), tumour line A.
Setting [9] is: at 46.1 µM (top of the series), tumour line C.

Records with an inconclusive call do not appear. Activity calls are given as the source filed them. Calls come from the whole dose curve; as a rule, active = well fitted curve in the direction sought with a large enough effect; inconclusive = small, poorly fitted or top-dose-only effect, or another doubt; inactive = no such curve, though single readings can be large; an effect the other way counts as inactive or inconclusive.
% is set by controls: 0 for no effect and ±100 for the full control effect.

Regarding `CC(C)(C)NCC(O)COc1cccc2c1C[C@H](O)[C@H](O)C2` (stereo partly drawn), the Potency result in the experiment with Tov112D and with astro was “inactive” each time. For the same molecule, the activity, negative = cell killing in experiment [1] (setting [2]) is -4.25% (inactive); in experiment [1] (setting [3]) it was -2.25% (inactive); in experiment [1] (setting [4]), -3.22% (inactive); in experiment [1] (setting [5]) it was -16.2% (inactive).

In the case of `Nc1ccc(S(=O)(=O)Nc2cnc3ccccc3n2)cc1`, the Potency entry in the experiment on Tov112D and in the experiment with astro was “inactive” throughout. Further, the activity, negative = cell killing in experiment [1] (setting [6]) was 0.475% (inactive); in experiment [1] (setting [7]), 3.34% (inactive); in experiment [1] (setting [8]), -15.8% (inactive); in experiment [1] (setting [9]), 4.45% (inactive).

In the case of `NCCNC(=O)c1ccc(Cl)cn1`, the Potency result in the experiment on Tov112D and in the experiment on astro was “inactive” each time. Besides, the activity, negative = cell killing in experiment [1] (setting [6]) is -0.687% (inactive); in experiment [1] (setting [7]), -7.85% (inactive); in experiment [1] (setting [8]), -29.4% (inactive); in experiment [1] (setting [9]), -12.2% (inactive).

Take `CC(C)[C@@H]1CC[C@@H](C)CC1=O`: the Potency entry in the experiment with Tov112D and in the experiment with astro was “inactive” each time. Further, the activity, negative = cell killing was -6.28% (inactive) in experiment [1] (setting [6]), -8.45% (inactive) in experiment [1] (setting [7]), -24.9% (inactive) in experiment [1] (setting [8]) and -8.42% (inactive) in experiment [1] (setting [9]).

With `CCc1ccc(C(=O)C(C)CN2CCCCC2)cc1` (stereo not drawn), the Potency entry in the experiment on Tov112D and in the experiment with astro was “inactive” in each case. The activity, negative = cell killing was -6.35% (inactive) in experiment [1] (setting [6]), -22.1% (inactive) in experiment [1] (setting [7]) and -19% (inactive) in experiment [1] (setting [9]). The Potency in experiment [1] (tumour line A) was 17.8 µM (active).

Turning to `CC(C)(C)NC[C@H](O)COc1cccc2c1CCCC2=O`, the Potency entry with Tov112D and in the experiment with astro was “inactive” throughout. The activity, negative = cell killing was 5.11% (inactive) in experiment [1] (setting [2]), -13.9% (inactive) in experiment [1] (setting [3]), -6.37% (inactive) in experiment [1] (setting [4]) and -24.3% (inactive) in experiment [1] (setting [5]).

Regarding `CC(=O)NO`, the Potency entry with Tov112D and with astro was “inactive” throughout. Further, the activity, negative = cell killing in experiment [1] (setting [6]) was -7.52% (inactive); in experiment [1] (setting [7]), -5.2% (inactive); in experiment [1] (setting [8]) it was -11.7% (inactive); in experiment [1] (setting [9]) it was 11.5% (inactive).

Take `CC(=O)OCC1=C(C(=O)O)N2C(=O)[C@@H](NC(=O)CSc3ccncc3)[C@H]2SC1`: the Potency entry in the experiment on Tov112D and in the experiment on astro was “inactive” throughout. In addition, the activity, negative = cell killing was -6.44% (inactive) in experiment [1] (setting [6]), -23.6% (inactive) in experiment [1] (setting [7]), -34.9% (inactive) in experiment [1] (setting [8]) and -18.9% (inactive) in experiment [1] (setting [9]).
